# Data as given in PubChem BioAssay (NCI).
# The panel holds about 83,000 compounds, 20% with a hit somewhere; the sample as a whole holds those more often.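 Negative percent growth values reflect cell death: -40 means 40% of the cells present at the start died, and -100 means all died.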 Active and inactive are the calls of the source. Rule for the calls: active = growth percent below 10; inactive = the rest.
# System: HL-60(TB) leukemia
# Assay: NCI-60 one-dose screen, 48 h (100 = growth as untreated, 0 = no growth, -100 = all killed)
# Conditions: 10 µM unless noted
row,SMILES,growth
1,COc1cc(-c2ccc(-[n+]3nc(-c4ccc([N+](=O)[O-])cc4)nn3-c3ccc([N+](=O)[O-])cc3)c(OC)c2)ccc1-[n+]1nc(-c2ccc([N+](=O)[O-])cc2)nn1-c1ccc([N+](=O)[O-])cc1,14.2% (inactive)
2,Cn1cc(-c2csc(-c3cccc(F)c3)n2)c2cccnc21,2.72% [100 µM] (active)
3,CC(C)(C)OC(=O)N1C=C/C(=C\Cn2cc(-c3ccccc3)nn2)CC1,75.7% (inactive)
4,CCCCN(CC)CC(CC)Nc1cc(OC)cc2cccnc12 (centres undefined),126% (inactive)
